Assay outcomes: PubChem, National Center for Advancing Translational Sciences (NCATS)
Compounds with a hit are over-represented: about 9.3% of the library has one in this group of screens.
HCV inhibitor: HCV inhibition; AID 651820; Huh7.5.1 HCVcc-Cre infection, luciferase reporter, 44 h; Potency, µM (doses to about 41.8 µM), without a hit: top-dose activity change, negative = inhibition, most hits filed as inhibitors; actives 3.4% (n = 340,000); note: potency is the fitted concentration of half-maximal effect
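Antiviral activity was scored by luciferase reporter output from cells infected with HCVcc-Cre (~0.5 moi) in presence of compound, 44 h infection period, cells seeded 1,000/well 4 h prior.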
Sm TGR block: S. mansoni TGR enzyme inhibition. purified TGR, DTNB reduction, TNB absorbance 405 nm. Potency, µM (top dose mostly 114 µM), inactives show at the highest dose activity change, negative = inhibition, hits mostly inhibitors. AID 485364. Q962Y6. actives 3% (n = 360,000); note: potency is the fitted concentration of half-maximal effect; nearly all actives have a fitted effect of over 60% in size
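Kinetic colorimetric format: TGR-catalysed, NADPH-driven DTNB reduction monitored via TNB absorbance. Enzyme dispensed at 20 nM; compound exposure 15 min at room temperature before reaction start.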
Vaccinia Venus: inhibitors of vaccinia virus (Venus reporter); actives 0.46% (n = 330,000); Vaccinia virus Venus reporter expression, fluorescence; Potency, µM (highest dose often 36.5 µM), without a hit: at the top dose activity change, negative = inhibition, actives largely listed as inhibitors; calls by dose curve; tested in A549 cells; note: potency is the fitted concentration of half-maximal effect; nearly all actives have a fitted effect of over 30% in size
FMDV inh: blocks foot and mouth disease virus | Potency, µM (highest dose often 57.9 µM), for inactives: top-dose activity change, negative = inhibition, hits mostly inhibitors | FMDV antiviral cell-based qHTS | AID 1159524 | actives 1.2% (n = 410,000); calls by dose curve; tested in HEK293T cells; note: read-out not given here; potency is the fitted concentration of half-maximal effect; nearly all actives have a fitted effect of over 45% in size
Vaccinia mCherry: vaccinia inhibition (mCherry reporter) | actives 0.63% (n = 310,000) | Vaccinia virus mCherry reporter infection, fluorescence | Potency, µM (highest dose often 36.5 µM), for inactives: at the top dose activity change, negative = inhibition, most hits filed as inhibitors | AID 720579; calls by dose curve; tested in A549 cells; note: potency is the fitted concentration of half-maximal effect; nearly all actives have a fitted effect of over 35% in size
HCMV inh: blocks human cytomegalovirus replication | HFF cells, HCMV-luciferase reporter, 72 h; active compounds read low | activity change, negative = inhibition, % at 57.5 µM | actives 4.5% (n = 410,000); in the data active = activity change below about -60%; inconclusive = no clear call, values can overlap the other calls; inactive = above about -39%
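Two compound doses tested in HFFs infected with HCMV-luciferase, MOI 1 PFU/cell, 72 h at 37C. Lysate luminescence read with OneGlo; data normalized against buffer-only and 10uM Salinomycin inhibitor controls.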
Active calls of the source: *; i = inactive; ? = inconclusive; nt = no result given; ! = not active in a repeat; [ ] = remark or other dose. Unless noted, calls come from the whole dose curve; as a rule, active = well fitted curve in the direction sought with a large enough effect; inconclusive = small, poorly fitted or top-dose-only effect, or another doubt; inactive = no such curve, though single readings can be large; an effect the other way counts as inactive or inconclusive. % is set by controls: 0 for no effect and ±100 for the full control effect.

SMILES	HCV inhibitor	Sm TGR block	Vaccinia Venus	FMDV inh	Vaccinia mCherry	HCMV inh
O=C(NN1CCOCC1)c1ccccc1NS(=O)(=O)c1ccc(F)cc1F	5%	nt	-7%	-9%	-16%	-27
COCCCNC(=O)c1nn(-c2ccc(C)cc2)nc1CO	nt	0%	-5%	11%	-3%	93
Cc1cccc(C(=O)N[C@H](C(=O)Nc2ncc(C)s2)C(C)C)c1	?	1%	?	40%	13µM*	-107*
COc1cc2c(cc1/C=C/[N+](=O)[O-])OCO2	-26%	33%	?	14µM*	?	-108*
O=C(CSc1nc2c([nH]c3ccccc32)c(=O)n1-c1ccc(F)cc1)N1CCc2ccccc21	nt	-4%	-2%	-22%	-2%	18
CCOC(=O)c1ccc(NC(=O)c2c(NCc3cccc(OC)c3OC)sc3c2CCC3)cc1	nt	4%	-5%	-5%	-8%	3
CCOc1ccc(N(Cc2cc3ccc(C)cc3[nH]c2=O)S(C)(=O)=O)cc1	?	-5%	nt	-25%	nt	33
COc1ccc(C)cc1NC(=O)c1ccc2c(O)c(S(=O)(=O)c3ccccc3)c(=O)[nH]c2c1	1%	-7%	nt	0%	nt	-8
COC(=O)[C@@H]1Cc2c([nH]c3ccccc23)C(C)(C)N1C(=O)CCl	1µM*	32µM*	?	?	?	-99*
CCN(CC)CCN1C(=O)C(=O)/C(=C(/O)c2ccc(OC)cc2)C1c1ccco1 (stereo not drawn)	32%	40µM*	0%	26%	-11%	4
O=C(Cn1nnc(-c2ccc(OCc3ccccc3F)cc2)n1)N1CCOCC1	17%	3%	nt	25%	nt	-6
O=C(NCC(c1cccs1)S(=O)(=O)c1cccs1)c1ccc(Cl)cc1 (stereo not drawn)	nt	25µM*	6%	?	-3%	10
CC1Cc2cc(S(=O)(=O)N3CCN(c4ccc(Cl)cc4)CC3)ccc2N1C(=O)C1CC1 (stereo not drawn)	6.3µM*	-5%	-11%	?	-14%	-26
CC1(C)CCC(=O)N2CC[C@H]3C[C@H](OC(=O)Nc4ccc(Br)cc4)C[C@@H]1[C@H]32	20%	-10%	?	13%	-8%	-101*
N#C/C(=C\c1cccc(Oc2ccccc2)c1)C(=O)N1CCOCC1	3%	nt	-17%	35µM*	-4%	-17
CC(c1ccco1)N(C(=O)c1ccc(F)cc1)c1ccccn1 (stereo not drawn)	-3%	-22%	-2%	7%	i	-27
Cn1cc(S(=O)(=O)N2CCCC2)cc1C(=O)NCc1ccccc1Cl	-30%	-14%	-6%	0%	-2%	16
C/C(=N\NC(=O)c1nnn(-c2nonc2N)c1-c1ccccc1)c1cccnc1	8%	-4%	-4%	4%	-13%	-4
COc1ccc(C2CC(=O)N3CN(c4ccc(C)c(Cl)c4)CSC3=C2C#N)cc1 (stereo not drawn)	-18%	45µM*	1%	8%	50%	-9
Cc1ccc2nc(Cl)c3nnnn3c2c1	?	1.4µM*	-2%	13µM*	i	nt
COc1ccc(C(C#N)CC(=O)c2ccc(OC)c(OCc3ccccc3)c2)cc1OC (stereo not drawn)	nt	nt	?	?	-18%	-70*
COc1ccc(CN2CCC(C(=O)Nc3ccc(Oc4ccccc4)nc3)CC2)cc1F	2.5µM*	-19%	-24%	?	-2%	-70*
Cn1cc(Br)c(C(=O)NNC(=O)c2ccc(Br)cc2)n1	-1%	-2%	-12%	22%	-9%	48
CCOc1ccc(C(=O)N(CC)CC(=O)Nc2ccc3c(c2)OCCO3)cc1	-17%	-17%	nt	12%	nt	-3
O=S(c1ccc2ccccc2c1)c1cnns1 (stereo not drawn)	?	-45%	10µM*	?	nt	-68*
SMILES	HCV inhibitor	Sm TGR block	Vaccinia Venus	FMDV inh	Vaccinia mCherry	HCMV inh
S=C(Nc1cccc(Cl)c1)Nc1cccc2cnccc12	?	25µM*	-4%	-28%	i	nt
Cc1ccc(-n2nc(C)c3c2OC(N)=C(C#N)C3c2ccc(C)o2)cc1 (stereo not drawn)	8%	22µM*	-3%	nt	-9%	51
CCOC(=O)C(C)Oc1cccc2c(=O)n(CC(=O)NCCc3ccccc3)ccc12 (stereo not drawn)	-17%	10%	-20%	-17%	-19%	0
CCN(CC)c1ccc(/C=N/NC(=O)c2cccc(S(=O)(=O)N3CCOCC3)c2)c(O)c1	?	-23%	?	?	1.8µM*	-75*
O=S(=O)(Nc1cccc(-c2cn3cccnc3n2)c1)c1ccc(Cl)cc1	-9%	4%	-20%	10%	-15%	-23
CCOc1cc2c(cc1OCC)-n1cccc1C(c1ccccc1O)NC2 (stereo not drawn)	-5%	14%	nt	?	nt	56
CCn1c(=O)n(CC)c2cc(S(=O)(=O)N3CCc4ccccc43)ccc21	13µM*	2%	?	nt	i	-92*
CCOC(=O)c1c(C)[nH]c(C(=O)C(C)Sc2ccc(Cl)cc2)c1C (stereo not drawn)	?	-9%	7.1µM*	21%	-12%[1.46 µM]	75
CCN(CC(=O)Nc1ccc2c(c1)OCCO2)C(=O)COc1ccc(C)cc1	-20%	0%	-16%	10%	i	-19
CCN(CC)CCCNC1=C(Cl)C(=O)c2ccccc2C1=O	3.2µM*	35µM*	?	28µM*	?	-94*
Cc1ccc2nc(NC(=O)c3ccc(S(=O)(=O)N4CCCc5ccccc54)cc3)sc2c1	?	2%	-16%	?	-22%	-90*!
S=C(NCc1ccccc1)NC1CCCc2ccccc21 (stereo not drawn)	-6%	2%	-12%	6%	0%	-33
CCC(C)(C)c1ccc(Oc2ccc(N)cc2)cc1	4.5µM*	3%	?	1.1µM*	-18%	-91*
O=S(=O)(NCc1cn2ccsc2n1)c1ccc(Oc2ccccc2)cc1	7.9µM*	1%	?	?	nt	?
O=c1cccc2n1Cc1cc3ccccc3nc1-2	1%[8.37 µM]	-4%	-9%	75%	-12%	103
C=CCn1c(=N)n(CC(=O)c2ccc(OC)cc2)c2ccccc21	6%	-2%	-13%	-25%	-25%	?
Cc1ccccc1-n1nc(CSc2nc3ccccc3[nH]2)c(-c2ccccc2)c1N	?	-2%	-17%	?	-11%	-87*
COc1ccc(C2C3=C(Nc4ncnn42)c2ccccc2CCC3)cc1 (stereo not drawn)	12%	-10%	-13%	nt	-11%	68
